Measurements reported in article PMC11006913.
Residue numbers refer to the chain shown, from its start.

Assays:
Experiment in all cases: PBM; 200 nM protein, PBS
Conditions in all cases: dsDNA, one strand shown
[1] = molecular target: T1, SIX6 (Homo sapiens, UniProt O95475 114-200, L167I)
T1 sequence: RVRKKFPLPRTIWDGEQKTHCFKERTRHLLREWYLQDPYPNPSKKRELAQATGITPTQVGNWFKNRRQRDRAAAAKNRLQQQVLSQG

[2] = molecular target: T2, SIX6 (Homo sapiens, UniProt O95475 114-200, L143V)
T2 sequence: T1 sequence with L30V, I54L

[3] = molecular target: T3, SIX6 (Homo sapiens, UniProt O95475 114-200, H141N)
T3 sequence: T1 sequence with H28N, I54L

[4] = molecular target: T4, SIX6 (Homo sapiens, UniProt O95475 114-200, T165P)
T4 sequence: T1 sequence with T52P, I54L

[5] = molecular target: T5, SIX6 (Homo sapiens, UniProt O95475 114-200, L167M)
T5 sequence: T1 sequence with I54M

[6] = molecular target: T6, SIX6 (Homo sapiens, UniProt O95475 114-200, L143M)
T6 sequence: T1 sequence with L30M, I54L

[7] = molecular target: T7, SIX6 (Homo sapiens, UniProt O95475 114-200, L143I)
T7 sequence: T1 sequence with L30I, I54L

[8] = molecular target: T8, SIX6 (Homo sapiens, UniProt O95475 114-200, T165G)
T8 sequence: T1 sequence with T52G, I54L

[9] = molecular target: T9, SIX6 (Homo sapiens, UniProt O95475 114-200, T139Q)
T9 sequence: T1 sequence with T26Q, I54L

[10] = molecular target: T10, SIX6 (Homo sapiens, UniProt O95475 114-200, T165A)
T10 sequence: T1 sequence with T52A, I54L

[11] = molecular target: T11, SIX6 (Homo sapiens, UniProt O95475 114-200, L167V)
T11 sequence: T1 sequence with I54V

[12] = molecular target: T12, SIX6 (Homo sapiens, UniProt O95475 114-200)
T12 sequence: T1 sequence with I54L

[13] = molecular target: T13, SIX6 (Homo sapiens, UniProt O95475 114-200, T165I)
T13 sequence: T1 sequence with T52I, I54L

Sequence | binding signal [1] | binding signal [2] | binding signal [3] | binding signal [4] | binding signal [5] | binding signal [6] | binding signal [7] | binding signal [8] | binding signal [9] | binding signal [10] | binding signal [11] | binding signal [12] | binding signal [13]
AGGTATCA | 11.7 upbm affinity estimate (log intensity, higher = more binding, comparable within an allelic series) | 10.6 upbm affinity estimate (log intensity, higher = more binding, comparable within an allelic series) | 11.8 upbm affinity estimate (log intensity, higher = more binding, comparable within an allelic series) | 9.9 upbm affinity estimate (log intensity, higher = more binding, comparable within an allelic series) | 11 upbm affinity estimate (log intensity, higher = more binding, comparable within an allelic series) | 11.4 upbm affinity estimate (log intensity, higher = more binding, comparable within an allelic series) | 10.7 upbm affinity estimate (log intensity, higher = more binding, comparable within an allelic series) | 11.8 upbm affinity estimate (log intensity, higher = more binding, comparable within an allelic series) | 11.6 upbm affinity estimate (log intensity, higher = more binding, comparable within an allelic series) | 11.7 upbm affinity estimate (log intensity, higher = more binding, comparable within an allelic series) | 11.5 upbm affinity estimate (log intensity, higher = more binding, comparable within an allelic series) | 11.4 upbm affinity estimate (log intensity, higher = more binding, comparable within an allelic series) | 11.5 upbm affinity estimate (log intensity, higher = more binding, comparable within an allelic series)
GTATCACA | 11.4 upbm affinity estimate (log intensity, higher = more binding, comparable within an allelic series) | 10.4 upbm affinity estimate (log intensity, higher = more binding, comparable within an allelic series) | 11.4 upbm affinity estimate (log intensity, higher = more binding, comparable within an allelic series) | 9.83 upbm affinity estimate (log intensity, higher = more binding, comparable within an allelic series) | 10.8 upbm affinity estimate (log intensity, higher = more binding, comparable within an allelic series) | 11.2 upbm affinity estimate (log intensity, higher = more binding, comparable within an allelic series) | 10.5 upbm affinity estimate (log intensity, higher = more binding, comparable within an allelic series) | 11.6 upbm affinity estimate (log intensity, higher = more binding, comparable within an allelic series) | 11.4 upbm affinity estimate (log intensity, higher = more binding, comparable within an allelic series) | 11.4 upbm affinity estimate (log intensity, higher = more binding, comparable within an allelic series) | 11.2 upbm affinity estimate (log intensity, higher = more binding, comparable within an allelic series) | 11.2 upbm affinity estimate (log intensity, higher = more binding, comparable within an allelic series) | 11.2 upbm affinity estimate (log intensity, higher = more binding, comparable within an allelic series)
ATACGATA | 11.1 upbm affinity estimate (log intensity, higher = more binding, comparable within an allelic series) | 10.4 upbm affinity estimate (log intensity, higher = more binding, comparable within an allelic series) | 11 upbm affinity estimate (log intensity, higher = more binding, comparable within an allelic series) | 9.94 upbm affinity estimate (log intensity, higher = more binding, comparable within an allelic series) | 10.6 upbm affinity estimate (log intensity, higher = more binding, comparable within an allelic series) | 10.9 upbm affinity estimate (log intensity, higher = more binding, comparable within an allelic series) | 10.4 upbm affinity estimate (log intensity, higher = more binding, comparable within an allelic series) | 11.2 upbm affinity estimate (log intensity, higher = more binding, comparable within an allelic series) | 11.2 upbm affinity estimate (log intensity, higher = more binding, comparable within an allelic series) | 11 upbm affinity estimate (log intensity, higher = more binding, comparable within an allelic series) | 10.9 upbm affinity estimate (log intensity, higher = more binding, comparable within an allelic series) | 10.9 upbm affinity estimate (log intensity, higher = more binding, comparable within an allelic series) | 10.8 upbm affinity estimate (log intensity, higher = more binding, comparable within an allelic series)
GCCGCGGC | 9.02 upbm affinity estimate (log intensity, higher = more binding, comparable within an allelic series) | 8.88 upbm affinity estimate (log intensity, higher = more binding, comparable within an allelic series) | 8.98 upbm affinity estimate (log intensity, higher = more binding, comparable within an allelic series) | 9.04 upbm affinity estimate (log intensity, higher = more binding, comparable within an allelic series) | 8.87 upbm affinity estimate (log intensity, higher = more binding, comparable within an allelic series) | 9.03 upbm affinity estimate (log intensity, higher = more binding, comparable within an allelic series) | 8.95 upbm affinity estimate (log intensity, higher = more binding, comparable within an allelic series) | 9.01 upbm affinity estimate (log intensity, higher = more binding, comparable within an allelic series) | 9.14 upbm affinity estimate (log intensity, higher = more binding, comparable within an allelic series) | 8.95 upbm affinity estimate (log intensity, higher = more binding, comparable within an allelic series) | 9.01 upbm affinity estimate (log intensity, higher = more binding, comparable within an allelic series) | 9 upbm affinity estimate (log intensity, higher = more binding, comparable within an allelic series) | 8.83 upbm affinity estimate (log intensity, higher = more binding, comparable within an allelic series)
ACGTATCA | 11.3 upbm affinity estimate (log intensity, higher = more binding, comparable within an allelic series) | 10.3 upbm affinity estimate (log intensity, higher = more binding, comparable within an allelic series) | 11.3 upbm affinity estimate (log intensity, higher = more binding, comparable within an allelic series) | 9.82 upbm affinity estimate (log intensity, higher = more binding, comparable within an allelic series) | 10.7 upbm affinity estimate (log intensity, higher = more binding, comparable within an allelic series) | 11.1 upbm affinity estimate (log intensity, higher = more binding, comparable within an allelic series) | 10.4 upbm affinity estimate (log intensity, higher = more binding, comparable within an allelic series) | 11.3 upbm affinity estimate (log intensity, higher = more binding, comparable within an allelic series) | 11.3 upbm affinity estimate (log intensity, higher = more binding, comparable within an allelic series) | 11.2 upbm affinity estimate (log intensity, higher = more binding, comparable within an allelic series) | 11.1 upbm affinity estimate (log intensity, higher = more binding, comparable within an allelic series) | 11.1 upbm affinity estimate (log intensity, higher = more binding, comparable within an allelic series) | 11 upbm affinity estimate (log intensity, higher = more binding, comparable within an allelic series)
CGATACCA | 10.8 upbm affinity estimate (log intensity, higher = more binding, comparable within an allelic series) | 10 upbm affinity estimate (log intensity, higher = more binding, comparable within an allelic series) | 10.8 upbm affinity estimate (log intensity, higher = more binding, comparable within an allelic series) | 9.44 upbm affinity estimate (log intensity, higher = more binding, comparable within an allelic series) | 10.3 upbm affinity estimate (log intensity, higher = more binding, comparable within an allelic series) | 10.7 upbm affinity estimate (log intensity, higher = more binding, comparable within an allelic series) | 10.1 upbm affinity estimate (log intensity, higher = more binding, comparable within an allelic series) | 11 upbm affinity estimate (log intensity, higher = more binding, comparable within an allelic series) | 11.1 upbm affinity estimate (log intensity, higher = more binding, comparable within an allelic series) | 10.8 upbm affinity estimate (log intensity, higher = more binding, comparable within an allelic series) | 10.6 upbm affinity estimate (log intensity, higher = more binding, comparable within an allelic series) | 10.8 upbm affinity estimate (log intensity, higher = more binding, comparable within an allelic series) | 10.6 upbm affinity estimate (log intensity, higher = more binding, comparable within an allelic series)
